Source: PubChem (National Center for Advancing Translational Sciences (NCATS))
PKM2 inh: qHTS Assay for Inhibitors of Human Muscle isoform 2 Pyruvate Kinase; AID 1634, 2009; 260,000 compounds, 0.058% hits; purified PKM2, ATP generation, Kinase-Glo luminescence; Potency, µM (top dose mostly 57.5 µM), for the others: at the top dose activity change, negative = inhibition, usual class: inhibitors; active means well fitted inhibition curve with a large enough effect; further: nearly all actives have a fitted effect of over 60% in size
Target sequence (P14618 whole entry, looked up, canonical isoform): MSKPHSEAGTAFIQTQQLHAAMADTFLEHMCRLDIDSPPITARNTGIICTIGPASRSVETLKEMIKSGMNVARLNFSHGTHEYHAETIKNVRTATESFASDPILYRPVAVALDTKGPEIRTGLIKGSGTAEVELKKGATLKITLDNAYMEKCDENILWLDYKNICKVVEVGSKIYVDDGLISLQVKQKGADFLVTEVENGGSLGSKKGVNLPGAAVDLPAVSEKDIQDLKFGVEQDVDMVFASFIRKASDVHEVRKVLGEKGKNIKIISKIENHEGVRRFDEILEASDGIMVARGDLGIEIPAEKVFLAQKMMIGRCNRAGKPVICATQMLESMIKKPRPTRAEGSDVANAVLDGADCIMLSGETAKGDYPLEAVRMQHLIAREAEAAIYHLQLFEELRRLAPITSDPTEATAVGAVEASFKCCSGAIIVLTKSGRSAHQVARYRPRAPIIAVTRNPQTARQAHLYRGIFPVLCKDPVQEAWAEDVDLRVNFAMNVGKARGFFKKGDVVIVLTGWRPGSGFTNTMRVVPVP
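Coupled luciferase luminescence (Kinase-Glo) detects ATP generated from 0.1 mM ADP and 0.5 mM PEP in imidazole buffer pH 7.2 with KCl, MgCl2; 1 h at room temperature. Enzyme at intermediate activity; normalized to uninhibited and no-enzyme controls.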
* = called active by the depositor; [ ] = another dose, or the depositor's remark. Shown is part of a subset that was picked to be rich in hits. Potency means the concentration at half of the fitted maximal effect.

SMILES | PKM2 inh
COc1cccc(-c2nnc(SCC(=O)Nc3cc(C)on3)o2)c1 | 42%
CCOC(=O)c1c(-c2ccc(C)o2)csc1NC(=S)NC(=O)N(C)C | 45%
CNC(=O)C1CCN(S(=O)(=O)c2c(C)noc2/C=C/c2cccc(OC)c2)CC1 | 33%
CN(C)c1ccc(N/C=C/C(=O)c2ccco2)cc1 | 14µM*
CCOC(=O)c1c(-c2ccccc2)csc1NC(=O)CSc1nnc(C)s1 | 60%
O=C(NCc1nnc2c(C(F)(F)F)cc(Cl)cn12)c1cccs1 | 99%
Cc1cc(C)c(C#N)c(SCC(=O)Nc2nonc2N)n1 | 67%
CC(C)c1nc2sc(C(=O)O)c(N)c2c2c1CCCC2 | 81%
COCCCNC(=S)N/N=C/c1ccc(O)cc1 | 32%
CCOc1ccc2nc(NS(=O)(=O)c3cccs3)sc2c1 | 58%
Cc1ccc(C(=O)N2CC(=O)NC(=O)C2)cc1 | -3%
O=C(NCc1cccc(Cl)c1)N1CCN(S(=O)(=O)c2ccccc2F)CC1 | 72%
COc1ccc2nc(NC(=O)c3ccoc3C)sc2c1 | 16µM*
O=C(NCCc1nc2ccc(Cl)cc2[nH]1)C1CCC(=O)N(Cc2cccc(F)c2)C1 (centres undefined) | 44%
COC(=O)C1CCN(S(=O)(=O)c2ccc(OC)cc2)CC1 | 36%
c1c2c(cc3sc(N4CCOCC4)nc13)OCCO2 | 14µM*
C=CCNC(=O)/C(C#N)=C/c1ccc(OS(=O)(=O)c2ccc(C)cc2)c(OC)c1 | 37%
Cc1ccc(S(=O)(=O)/N=c2\ccc(Cl)cn2C(F)F)cc1 | 66%
c1ccc(-c2noc(-c3ccncc3)n2)nc1 | 14µM*
COc1ccc(/C=C/C(=O)c2ccccn2)cc1 | 16µM*
COc1cccc(CNC(=O)CCC2CCCN(C(=O)c3cc(C4CC4)[nH]n3)C2)c1 (centres undefined) | 139%
Cc1ccc2oc(C(=O)N(C)Cc3ccc(C)o3)c(C)c2c1 | 82%
COC(=O)Nc1c(-c2ccccc2)nc2ccccn12 | 36%
CN1CCC(N(CCc2ccccc2)C(=O)CCC(=O)O)CC1 | 3%
COc1ccc(CNC(=O)c2c(C)nc3ccccn23)cc1 | 43%
SMILES | PKM2 inh
Cc1occc1C(=O)O/N=C(\N)c1ccccc1 | 7.1µM*
Cc1ccc(N2C(=O)C3C4C=CC(CNC(=S)Nc5cccc(Cl)c5)(O4)C3C2=O)cc1 (centres undefined) | 38%
C=C(C)C(=O)Nc1cccc(C2=NOC3(C2)C[C@@H](C(N)=O)N(C(=O)/C=C/C=C/C)C3)c1 (some centres undefined) | 87%
CCc1ccc(NC(=O)CSc2nnc(C)c(=O)n2N)cc1 | 31%
CC(=O)N1CCN(c2ccc(NC(=O)c3cccc(C)c3)cc2)CC1 | 34%
CC(=O)N1N=C(c2ccc(C)cc2)CC1c1ccc2c(c1)OCO2 (centres undefined) | 50%
Cc1ccc(N2C(=O)CC(C)(C)CC2=O)cc1Cl | 0%
COc1cc(/C=N/Nc2nn3cnnc3c3ccccc23)ccc1O | 25µM*
Cc1cc(C)cc(NC(=O)Nc2ccc(N3CCCCC3)cc2)c1 | 46%
CCOC(=O)C1=C(Cc2ccc(C)cc2)C(=O)c2ccccc2C1=O | 40%
NS(=O)(=O)c1ccc2c(c1)oc(=O)c1cc(S(N)(=O)=O)ccc12 | 160%
Cc1ccc2nc(-c3ccccc3)cn2c1 | 14µM*
CNC(=S)N1N=C(c2ccc(Br)cc2)CC1c1ccc(OC)cc1 (centres undefined) | 49%
O=S(=O)(Nc1ccc(-n2cccc2)cc1)c1ccccc1 | 72%
Cc1ccc(-n2[nH]c(C)c(/C=N/n3c(C)nc4ccccc4c3=O)c2=O)cc1 | 13µM*
CC(=O)Nc1sc(N/N=C\c2ccccc2F)nc1-c1cccs1 | 51%
Cc1ccc(-c2ccc(SCC(=O)Nc3cc(C)on3)nn2)cc1 | -2%
Cc1ccc(O)c(CNc2ccc(S(=O)(=O)Nc3nccs3)cc2)c1 | 44%
CCOc1cc(NC(=O)c2cccs2)c(OCC)cc1NC(=O)c1cccnc1 | 79%
COc1ccc([N+](=O)[O-])cc1NC(=O)COC(=O)c1ccc(O)cc1 | -5%
CN(c1ccc(F)cc1)S(=O)(=O)c1ccc(Cl)c(C(=O)OCC(=O)NCc2ccco2)c1 | 42%
CC(=O)N1N=C(c2ccc(C)o2)CC1c1cccc(F)c1 (centres undefined) | 34%
Cc1ccc(NC(=O)C2C3CCCC2C3c2ccccc2)cc1 (centres undefined) | 31%
COc1ccccc1S(=O)(=O)N1CCN(S(=O)(=O)c2ccccc2C#N)CC1 | 87%
O=C(CSc1ccc(-c2cccnc2)nn1)Nc1ccc(F)c(F)c1 | 36%
SMILES | PKM2 inh
COc1cccc(NC(=O)CCN2C(=O)c3ccc([N+](=O)[O-])cc3C2=O)c1 | 54%
Cn1c(/C=C/c2ccccc2)nc2ccccc21 | 13µM*
CC(=O)Oc1ccc(NC(=O)Cc2ccccc2)c(C(=O)O)c1 | -1%
O=C1N(CCCl)c2ccc(Br)cc2C12OCCO2 | 56%
N#C/C(=C/Nc1ccccc1C(=O)O)C(N)=O | -8%
COc1ccc(C2CC(c3ccccc3OC(C)=O)=NN2C(C)=O)cc1 (centres undefined) | 43%
